Molecules are shown by their SMILES. Results filed as inconclusive are left out. Where a call stands in place of a potency, no number is given. Activity calls are given as the source filed them. The call rests on the fitted dose curve.

A short description of the assay: qHTS for Inhibitors of Cell Surface uPA Generation: Wild-type Protective Antigen (WT-PrAg) Counterscreen for Cherry-picked Compounds. The conditions noted are these: cells, WT protective antigen toxicity counterscreen; series mostly up to 115 µM. (In qHTS, concentration-response curves come from the screen itself.)
Take `COc1ccc(S(=O)(=O)N2CCN(Cc3ccccc3)CC2)c(C)c1`: the Potency result was “inactive”.
With `COc1ccc([C@H]2CC(=O)C=C(c3ccc(CNC(=O)OC(C)(C)C)cc3)C2)cc1`, the Potency entry was “inactive”.
The entry for `C=C(C)C(=O)O[C@H]1C/C(C)=C\C(=O)/C=C(\C)[C@H](O)[C@@H]2OC(=O)C(=C)[C@@H]21` is “inactive”; for `O=C1NC(CCc2ccccc2)C(=O)N1Cc1ccccc1Cl` (centres undefined) it is “inactive”; for `CCc1ccccc1N(CC(=O)N1CCCC1)S(C)(=O)=O` it is “inactive”.
The entry for `COc1ccc([C@H]2[C@H](C(=O)OC(C)(C)C)N3N=Cc4ccccc4C3C23C(=O)c2ccccc2C3=O)cc1OC` (some centres undefined) is “inactive”; for `Cc1cccc(-c2nc(CS(=O)CC(=O)NCc3cccs3)c(C)o2)c1` (centres undefined) it is “inactive”; for `COc1cc(N/C(N)=N/c2nc(C)cc(C)n2)cc(OC)c1` it is “inactive”.
The entry for `Cc1ccnc(NC(=O)CCNS(=O)(=O)c2ccc(C)c(C)c2)c1` is “inactive”; for `CC(=O)c1ccc(N=C2SCCCN2C(=O)C2CCCCC2)cc1` it is “inactive”.
As for `FC(F)(F)Oc1ccc(NC2=NCCCS2)cc1`, the Potency entry was “inactive”.
The entry for `O=C(Cc1ccc(Cl)cc1)NC(=S)Nc1ccccc1O` is “inactive”; for `OCCN(Cc1ccccc1)CC(O)COc1ccc2c(c1)OCO2` (centres undefined) it is “inactive”.
The entry for `CCCOc1ccc(CC2CCC(=O)NC2=O)cc1` (centres undefined) is “inactive”; for `NC(=O)CC(NC(=O)Cc1cccc2ccccc12)c1ccc(N2CCN(c3ccccc3)CC2)c([N+](=O)[O-])c1` (centres undefined) it is “inactive”.
The entry for `CCN(C(=O)c1c(C)noc1C)c1c(N)n(Cc2ccccc2)c(=O)[nH]c1=O` is “inactive”; for `COc1ccc(CCNC(=O)COC(=O)CNS(=O)(=O)c2ccc(SC)c([N+](=O)[O-])c2)cc1` it is “inactive”; for `Cc1oc2c(Cl)c(Cl)c(O)c(CN(C)C)c2c1C(=O)c1ccc(Cl)cc1` it is “inactive”.
Regarding `Cc1cccc(NC(=O)C2CCCN(S(=O)(=O)c3ccc4[nH]c(=O)ccc4c3)C2)c1` (centres undefined), the Potency entry was “inactive”.
The entry for `Cc1ccc(Nc2nc(Cl)c(C=O)s2)cc1` is “inactive”; for `Cc1cccc(C(=O)NC2CCN(CC(=O)N3CCOCC3)CC2)c1` it is “inactive”.
The entry for `O=C(COc1cc2oc(=O)cc(-c3ccccc3)c2cc1Cl)NC(Cc1c[nH]c2ccc(O)cc12)C(=O)O` (centres undefined) is “inactive”; for `COc1ccc(OC)c(NC(=O)C2CC2c2ccccc2)c1` (centres undefined) it is “inactive”; for `CC(=O)c1ccc(NC(=O)CN2CCN(c3ccccc3)CC2)cc1` it is “inactive”.
The entry for `CCOc1ccc(NC(=S)N2CCC(c3ccc(C)cc3)C2)cc1` (centres undefined) is “inactive”; for `COc1ccc(-c2csc(NC(C)c3nc4cc(C(=O)NCCCO)ccc4n3Cc3ccc(C)cc3)n2)cc1` (centres undefined) it is “inactive”.
In the case of `O=C(NCc1ccc(F)cc1)c1cc(S(=O)(=O)N2CCCCC2)ccc1N1CCOCC1`, the Potency result is “inactive”.
The entry for `COc1ccc(C(=O)NCCOC(C)C)cc1OC1CCN(C(C)=O)CC1` is “inactive”; for `CCOc1ccc(-n2cnc3scc(-c4ccc(OC)c(OC)c4)c3c2=O)cc1` it is “inactive”; for `COCCN(C(=O)c1ccc(OC2CCN(S(=O)(=O)N(C)C)CC2)cc1)C(C)C` it is “inactive”.
The entry for `Cc1cc(C)n(C(=O)c2cccc([N+](=O)[O-])c2)n1` is “inactive”; for `O=C(O)CCc1nn2c3ccccc3n(CC(=O)O)c2nc1=O` it is “inactive”.
The entry for `O=C(c1ccc(NC(=S)NCc2ccc(Cl)cc2)cc1)N1CCCCC1` is “inactive”; for `COc1ccccc1CCNC(=O)C(=O)NCC1OCCN1S(=O)(=O)c1ccc(OC)c(OC)c1` (centres undefined) it is “inactive”.
For the molecule `COc1cc(SC)ccc1C(=O)OCc1nc2ccsc2c(=O)[nH]1`, the Potency result is “inactive”.
The entry for `C[C@H](O)[C@@H]1C(=O)N2CCc3ccc(-c4cccc(F)c4)cc3[C@@H]2C[C@@H]1N(C)C(=O)C(C)(C)C` is “inactive”; for `Cc1ccc2[nH]c(CN3CCN(C)C(CCO)C3)c(C)c2c1` (centres undefined) it is “inactive”; for `O=C(COC(=O)c1cccc([N+](=O)[O-])c1)NNC(=O)c1cccs1` it is “inactive”.
The entry for `O=C1NCCN1C(=O)N(c1ccccc1)c1ccccc1` is “inactive”.

For the origin of these results see PubChem BioAssay AID720518 (National Center for Advancing Translational Sciences (NCATS), 2013).
